Measured values published in PubChem BioAssay (NCI).
The panel holds about 79,000 compounds, 15% with a hit somewhere; the sample as a whole holds those more often. No stated cut-off is given here; in the data, active means growth inhibition above about 70%; inactive means the rest.

Columns and labels:
[1] = NCI Yeast Anticancer Drug Screen. Data for the rad50 strain (AID 155);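 further: 0% = growth of vehicle-only cultures of the same strain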; settings: S. cerevisiae rad50 strain growth inhibition; at 50.0 µM; active compounds read high
Procedure, shortened: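 Compounds were tested on a yeast strain with an engineered DNA damage repair alteration; the reported value is growth inhibition normalised to vehicle treatment.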

[2] = NCI Yeast Anticancer Drug Screen. Data for the mec2-1 strain (AID 157); settings: S. cerevisiae mec2-1 strain, at 50.0 µM, active compounds read high
Procedure, shortened: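 Strain: mec2-1 (DNA repair/cell cycle alteration). Compound exposure, then growth measured; inhibition expressed relative to vehicle.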

[3] = NCI Yeast Anticancer Drug Screen. Data for the sgs1 mgt1 strain (AID 161);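 further: 0% = growth of cultures given vehicle only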; settings: S. cerevisiae sgs1 mgt1 strain, at 50.0 µM, active compounds read high
Procedure, shortened: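 Read-out: growth inhibition vs vehicle controls. Cells: mutant yeast strain deficient in DNA damage repair.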

[4] = NCI Yeast Anticancer Drug Screen. Data for the cln2 rad14 strain (AID 165);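 further: 0% = growth equal to vehicle treated cultures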; settings: S. cerevisiae cln2 rad14 strain, at 50.0 µM, active compounds read high
Procedure, shortened: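 Compounds are applied to the cln2 rad14 yeast strain, and growth is then compared with that of vehicle-treated cultures to give inhibition.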

[5] = NCI Yeast Anticancer Drug Screen. Data for the bub3 strain (AID 167); settings: S. cerevisiae bub3 mutant strain, at 50.0 µM, active compounds read high
Procedure, shortened: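 Growth of a checkpoint-deficient yeast mutant is measured after compound exposure. Values represent inhibition relative to vehicle.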

[6] = NCI Yeast Anticancer Drug Screen. Data for the mlh1 rad18 strain (AID 175); settings: S. cerevisiae mlh1 rad18 strain growth inhibition; at 50.0 µM; active compounds read high
Procedure, shortened: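 Read-out is yeast growth inhibition, calculated against vehicle-only controls. The compound was applied to a strain engineered with DNA damage repair alterations.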

Measured: growth inhibition

CCCOC(=O)c1ccccc1Cl
inactive: [1] 31.1% | [2] 22.5% | [3] 23.1% | [4] 13.4% | [5] 11.6% | [6] 24.1%

CC(C)(C)c1cc(/C=N/NC(=S)Nc2ccccc2)cc(C(C)(C)C)c1O
inactive: [1] 25.9% | [2] 8.35% | [3] 41% | [4] -26.3% | [5] -7.15% | [6] 41.5%

CCCCOC(=O)OCCOCCOC(=O)OCCCC
inactive: [1] -7.75% | [2] 3.1% | [3] 2.6% | [4] -70.8% | [5] -9.2% | [6] 0.35%

Oc1cc2nc3ccccc3nc2c2ccc(Br)cc12
inactive: [1] -12.8% | [2] -7.45% | [3] 7.7% | [4] -44.6% | [5] -17.7% | [6] -14.1%

Cc1cc(Cl)cc(Cl)c1OCC(=O)Nc1ccc(Cl)cc1
inactive: [1] 6.45% | [2] 2.45% | [3] 8.5% | [4] 4% | [5] 21.9% | [6] -7.7%

CC1=C2CCCCC2(C)C=C(C(=O)O)C1=O (stereo unspecified)
inactive: [1] 22.2% | [2] 50.5% | [3] 18.8% | [4] 34.6% | [5] 12.2% | [6] 23.4%

O=C1NC(=O)c2c(Br)c(Br)c(Br)c(Br)c21
inactive: [1] -20.6% | [2] -32.9% | [3] 2.35% | [4] 9.6% | [5] -16.6% | [6] -1.55%

C/C(=N\N=C(/C)c1cccc2ccccc12)c1cccc2ccccc12
inactive: [1] -8.9% | [2] -0.65% | [3] 4.7% | [4] -15.9% | [5] -17.7% | [6] -36.2%

O=c1[nH]c2nc3ccccc3c(=O)n2/c1=C/c1cccs1
inactive: [1] 28.9% | [2] 2.2% | [3] 4.4% | [4] 20.6% | [5] 14.3% | [6] -15.8%

CC1=C(C(=O)N(C)c2ccc(Cl)c(C(=O)OC(C)C)c2)SCCO1
inactive: [1] -19.6% | [2] -50.8% | [3] -12.1% | [4] -6% | [5] -11.8% | [6] -28.1%

CC1(C2=CCCCC2)CCC(=O)NC1=O (stereo unspecified)
inactive: [1] -6.35% | [2] 10.6% | [3] 0.2% | [4] 35.2% | [5] 14.1% | [6] 28.8%

COc1cccc(C2C3=C(COC3=O)Oc3cc4c(cc32)OCO4)c1 (stereo unspecified)
inactive: [1] -41.1% | [2] -24.4% | [3] -31.4% | [4] -1.6% | [5] -4.55% | [6] -14.2%

C1CCC(NCSC2=NCCS2)CC1
inactive: [1] 36.5% | [2] -4.7% | [3] 0.05% | [4] -29.8% | [5] 7.95% | [6] 1.9%

O=C(Nc1nncs1)c1cccs1
inactive: [1] -13.8% | [2] -6.45% | [3] -5.6% | [4] 3.35% | [5] -11.2% | [6] -27.5%

O=C(N/C(=C/c1ccccc1)C(=O)N1CCN(C(=O)/C(=C\c2ccccc2)NC(=O)c2ccccc2)CC1)c1ccccc1
inactive: [1] 0.9% | [2] -0.45% | [3] -8.05% | [4] -5.7% | [5] -6.8% | [6] -2.95%

C[N+]1=C2[B-](C(C)(C)C)=[N+](C(C)(C)C)[B-]2(C(C)(C)C)[N+](C)=C2[B-](C(C)(C)C)=[N+](C(C)(C)C)[B-]21C(C)(C)C (stereo unspecified)
inactive: [1] 2.65% | [2] 0% | [3] 9.35% | [4] -8.35% | [5] -4.1% | [6] -9.85%

Cc1cc(Cl)c(C)c(C)c1O
inactive: [1] 22.6% | [2] 5.45% | [3] -20.2% | [4] 16.6% | [5] 1.25% | [6] 21.4%

CCOC(=O)/C(=C/c1cn(C(C)=O)c2ccccc12)P(=O)(OC)OC
inactive: [1] -28.9% | [2] -4.1% | [3] -1.15% | [4] 13.8% | [5] 5.75% | [6] -15.8%

Cc1c2c(cc3c(=O)ccn(CCN(C)C)c13)c(=O)ccn2CCN(C)C
inactive: [1] -71.1% | [2] -22.8% | [3] -11.8% | [4] 14.3% | [5] -20.4% | [6] -16.4%

ClCC1CCCO1 (stereo unspecified)
inactive: [1] 23.1% | [2] 12.6% | [3] 31.1% | [4] 3.35% | [5] 24.9% | [6] 25.6%

O=[N+]([O-])c1cccc(SNSc2cccc([N+](=O)[O-])c2)c1
inactive: [1] 29% | [2] 12.8% | [3] 8.4% | [4] -35.5% | [5] 9.8% | [6] 23.8%

O=P(CCCCBr)(NCc1ccccc1)c1ccccc1 (stereo unspecified)
inactive: [1] 5.25% | [2] 7.85% | [3] 15.9% | [4] -19.9% | [5] 14.8% | [6] 13.2%

O=P(O)(Cc1ccccc1)OCC1(O)OCC(O)C(O)C1O (stereo unspecified)
inactive: [1] -16.1% | [2] -6.35% | [3] -28.6% | [4] 12.7% | [5] -19.8% | [6] -23.2%

COCC(C)(CO)CC(C)CO (stereo unspecified)
inactive: [1] -13% | [2] -25.8% | [3] -0.15% | [4] -42% | [5] -7.1% | [6] -1.4%

O=[N+]([O-])c1cc(Cl)ccc1NC(Nc1ccc(Cl)cc1[N+](=O)[O-])C(Cl)(Cl)Cl
inactive: [1] 44.5% | [2] 10.1% | [3] 28.4% | [4] -31.9% | [5] 3.6% | [6] 35.8%

O=S1(=O)C2C=CCC1C(Cl)CC2 (stereo unspecified)
inactive: [1] -7.7% | [2] 29.9% | [3] 36% | [4] -24.4% | [5] 24.9% | [6] -5.25%

O.[Cl][Pt].[NH-]CC[S-]
inactive: [1] -9.5% | [2] 4% | [3] 12.3% | [4] -9.6% | [5] 1.3% | [6] -2%

NC(=O)NCCSC1CCCCC1O (stereo unspecified)
inactive: [1] -23.1% | [2] -35% | [3] -28.4% | [4] 3.1% | [5] -64.5% | [6] 6.45%

N=c1c2ccccc2nc2oc3ccc(Cl)cc3n12
inactive: [1] -15.4% | [2] -32.5% | [3] -6.25% | [4] -0.45% | [5] 15.6% | [6] -8.55%

CCc1c(CO)cnc(C)c1OP(=O)(O)O
inactive: [1] -33.5% | [2] -39.5% | [3] -18.1% | [4] 3.65% | [5] -39.6% | [6] -22.6%

CCOC(=O)C1S(=O)(=O)OCCOS1(=O)=O
inactive: [1] -19.2% | [2] -26.6% | [3] -7.45% | [4] 0.75% | [5] -14.8% | [6] -27.8%

OC1CSCCSCCCSCCSC1
inactive: [1] 34.1% | [2] 22.4% | [3] 44.5% | [4] 15.5% | [5] 35.1% | [6] 40.4%

COc1cccc(NCNC2Nc3ccccc3N2)c1
inactive: [1] 25.1% | [2] 10.1% | [3] -0.75% | [4] -23.4% | [5] 18.4% | [6] 19.8%

CC(C)=C1CCC(CN(C)C)C1=O (stereo unspecified)
inactive: [1] 30.4% | [2] 4.7% | [3] 35% | [4] 5.35% | [5] -18.9% | [6] 7.55%

Nc1ccc(CC(=O)O)cc1S(=O)(=O)O
inactive: [1] 25.8% | [2] -18.4% | [3] 4% | [4] 9.1% | [5] 4.25% | [6] 26.6%

CNC(=O)NC(c1ccc2c(c1)OCO2)c1cc2c(cc1O)OCO2 (stereo unspecified)
inactive: [1] 10.8% | [2] -2.7% | [3] 13.9% | [4] 14.2% | [5] 19.2% | [6] 24.6%

CCCCCOc1nc2c(c(=O)n(C)c(=O)n2C)n1C
inactive: [1] -0.4% | [2] -2.55% | [3] 4.65% | [4] -17.6% | [5] 3.45% | [6] 0.85%

NCC(N)=O
inactive: [1] -1.6% | [2] -14.2% | [3] -29% | [4] -35% | [5] -36.2% | [6] 4.1%

Cc1ccc(S(=O)(=O)Oc2c([N+](=O)[O-])cc(-c3ccccc3)cc2[N+](=O)[O-])cc1
inactive: [1] 47.8% | [2] 37.4% | [3] 63% | [4] 34.5% | [5] 0.7% | [6] 31%

O=C(O)/C=C/c1ccccc1C(=O)O
inactive: [1] 11.3% | [2] -4.3% | [3] 4.05% | [4] -13.2% | [5] -11.4% | [6] 6.05%

CCCCCCC1(/C=C/c2ccc(Cl)cc2Cl)OCCCO1
inactive: [1] 3.3% | [2] 9.1% | [3] -5.45% | [4] -2.75% | [5] 11.8% | [6] 3.65%
